Source: PubChem (several laboratories)
C8 TRAIL sens = sensitizes caspase-8 expressing cells to TRAIL | inhibition (viability loss, TRAIL sensitization), % at 10 µM | NB7+C8 cells + TRAIL, ATPlite viability luminescence | 360,000 compounds, 1% hits | AID 624354;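 active = compounds causing at least 50% loss of cell viability in the single-dose screen, relative to plate controls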
TROY NFkB inh = inhibitors of TROY-dependent NF-kB signaling | 360,000 compounds, 0.98% hits | AID 1347056 | Q293 LMP1-TROYcd NF-kB luciferase reporter, 4 h | inhibition, % at 10 µM;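 active = compounds whose plate-normalised and pattern-corrected inhibition of the luciferase reporter signal at the single screening dose is 50% or more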
aSyn UTR inh = MLPCN primary screen, SNCA 5' untranslated region; alpha-synuclein 5'UTR reporter, inhibitor activity; inhibition, % (tested at 7.5 µM); 300,000 compounds, 0.82% hits; in the data active = inhibition above about 60%;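 also: H4 neuroglioblastoma cells stably carrying SNCA 5'UTR luciferase fusion; 0% = DMSO wells and 100% = positive control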
HSP90 refold inh = inhibitors of HSP90 luciferase refolding in rabbit reticulocyte lysate; luciferase refolding luminescence, 3 h; inhibition, % at 5.6 µM; 290,000 compounds, 0.91% hits;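 active = inhibition above the screen-wide mean plus 3 SD, computed separately per campaign, cut at about 16% in these data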;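 also: 0% = DMSO wells and 100% = 60 µM geldanamycin wells; inhibitors lower the luminescence because luciferase stays unfolded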
HIF-2a block = inhibitors of HIF-2a | 786-0 RCC cells HIF-2a reporter, luciferase luminescence, overnight | inhibition, % at 18.8 µM | 360,000 compounds, 0.72% hits | AID 624352;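 active = inhibition of the luminescence signal of 40% or more relative to plate controls, in a single-dose primary screen at 18.75 µM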
TWEAK-Fn14 inh = TWEAK-Fn14 signaling inhibition. TWEAK-stimulated Fn14 reporter cells, luciferase luminescence, 8 h. inhibition, % at 10 µM. 360,000 compounds, 2% hits; in the data active = inhibition above about 50%
* marks the source's active call; other numbers are inactive results; ? = inconclusive; . = not tested or not shown. The list is not random: actives were taken first. Their share in the collection is about 3.9%.

SMILES	C8 TRAIL sens	TROY NFkB inh	aSyn UTR inh	HSP90 refold inh	HIF-2a block	TWEAK-Fn14 inh
N#Cc1ccccc1NC(=O)COC(=O)c1ccc2c(c1)OCO2	-13.9	-7.6	.	.	-8.7	-0.8
Cc1cc(OCC(=O)N(C)C2CCCCC2)ccc1Cl	8.7	66.2*	17.9	12.9	-163.9	39.5
Cc1c(C(=O)NC2=NCCS2)oc2ccccc12	25.2	-14.1	-62.0	13.0	-89.0	57.2*
O=C(NC(=S)Nc1ccc(N2CCOCC2)cc1)c1ccc2c(c1)OCCO2	25.1	59.6*	-2.4	0.2	-7.3	51.3*
CC1CCCN(S(=O)(=O)c2cc(C(=O)NCCc3ccc(S(N)(=O)=O)cc3)ccc2Cl)C1 (stereo not drawn)	22.8	38.1	.	.	18.2	33.1
CCCCNC(=O)c1nc(C2CCN(S(=O)(=O)c3ccccc3C(F)(F)F)CC2)oc1-c1ccccc1	-25.2	15.2	.	.	11.2	1.8
Cc1ccc2c(c1)c(CC(=O)Nc1ccc(F)cc1)c(C(=O)O)n2C	-33.9	14.3	-10.0	-1.5	-14.8	106.2*
Cc1ccc(-c2cn3nc(C)c(C)nc3n2)cc1	32.1	-0.2	72.7*	1.4	2.4	-9.2
Cc1ccc(C(=O)N/N=C/c2cn(Cc3ccccc3)c3ccccc23)cn1	30.4	-15.4	64.3*	-1.0	-57.0	20.2
N#CCCN(Cc1ccccc1)C(C(=O)NC1CCCCC1)c1ccnc2ccccc12 (stereo not drawn)	0.5	-0.4	.	.	-0.9	0.1
O=C(CN(c1ccc(Cl)cc1)S(=O)(=O)c1ccc(Cl)c([N+](=O)[O-])c1)NCCc1ccccc1	-5.6	-21.2	105.8*	-2.1	6.9	-5.1
CC(C)(C)c1cc(C(=O)N/N=C/c2ccccc2O)n(-c2ccccc2)n1	49.1	9.0	62.4*	1.1	8.0	-2.7
COc1ccc(CCNC(=O)c2cc3cc(F)ccc3nc2C)cc1OC	-0.8	14.7	-11.4	.	10.0	51.3*
FC(F)Oc1ccc(C2=Nn3c(nnc3-c3ccccc3Cl)SC2)cc1OCC1CC1	-15.7	-5.7	.	.	5.3	-28.9
O=C1OC(c2ccccc2)(c2cc(Br)c(O)c(Br)c2)c2ccccc21 (stereo not drawn)	-14.6	52.8*	.	.	15.8	33.5
CC(C)(C)c1ccc(S(=O)(=O)/N=C2\C=C(NS(=O)(=O)c3ccccc3)C(=O)c3ccccc32)cc1	13.6	11.4	12.2	-1.2	-10.1	14.4
O=C(CCc1ccccc1)c1ccc2c(c1)OCCCO2	5.7	-64.1	-190.0	-3.8	-254.4	1.0
CC1(C)N=C(N)N=C(N)N1c1ccc(OCC(=O)Nc2ccccc2)c(Cl)c1	80.6*	9.6	.	.	30.9	19.0
O=C(CN(C(=O)c1ccc(Cl)cc1)C1CCCCC1)Nc1ccc(Cl)c([N+](=O)[O-])c1	-1.1	34.8	-0.7	1.1	-2.5	51.0*
CC(C)CN(C(=O)CSc1nc2ccccc2[nH]1)C1CCS(=O)(=O)C1 (stereo not drawn)	-15.8	33.7	.	.	0.9	-1.4
COc1ccc2c(c1)O[C@@H](c1cccc(C(F)(F)F)c1)[C@H](O)C2=O	.	.	62.4*	-3.0	.	.
O=C(C(=O)N1CCN(c2ccncc2)CC1)c1cccc(Br)c1	0.7	.	.	.	15.8	.
O=C(Nc1ccc(Cc2ccncc2)cc1)C1CCC(N2C(=O)C3C4C=CC(C5CC45)C3C2=O)CC1 (stereo not drawn)	33.5	53.4*	-62.4	1.4	16.8	47.4
Cc1ccc(C2=Nc3ccccc3N=C(C(Cl)Cl)C2)cc1	54.2*	-56.9	-76.0	14.7	-39.2	38.5
CN1C=C/C(=C\c2cc[n+](C)c3ccccc23)c2ccccc21	25.8	1.4	74.0*	16.6*	-12.7	27.6
SMILES	C8 TRAIL sens	TROY NFkB inh	aSyn UTR inh	HSP90 refold inh	HIF-2a block	TWEAK-Fn14 inh
Cc1ccc(NC2=C/C(=N/S(=O)(=O)c3cccs3)c3ccccc3C2=O)cc1	95.1*	59.5*	-51.9	0.6	-152.1	93.5*
CC(O)C1CCC2C3CCC4CC(O)CCC4(C)C3C(=O)CC12C (stereo not drawn)	-0.5	-16.2	.	.	-0.4	0.2
Cc1ccc2nc(-c3ccccc3)c(Cc3ccsc3)n2c1	26.1	-30.0	.	.	-133.1	4.5
Nc1nc(Nc2ccccc2)nc2ccccc12	60.4*	-13.1	-82.4	10.9	-143.4	40.0
CN(C(=O)CSc1nnnn1-c1ccc(O)cc1)C1CCCCC1	1.6	6.8	.	.	-21.2	5.3
CCCCNC(=O)C[C@@H]1C[C@@]2(C(=O)OC)CCCCC=C2N(CCC2=CCCCC2)C1=O	-4.6	6.6	.	.	-8.8	2.8
CCCCCCCCN1C(=O)[C@H](CC(=O)N2CCOCC2)C[C@@]2(C(=O)OC)CCCCC=C12	-2.8	18.8	.	.	1.5	20.2
O=C(O)CN=C(Nc1cc(Cl)cc(Cl)c1)NC(c1ccccc1)c1ccccc1	-13.3	21.8	.	.	-1.8	1.1
COc1cccc(C(=O)NC(=S)Nn2cnnc2)c1OC	-2.0	3.9	-1.6	1.1	9.2	56.8*
O=S1(=O)CC(N2CCN(CCO)CC2)CN1Cc1cn(Cc2ccccc2C(F)(F)F)nn1 (stereo not drawn)	7.0	13.3	.	.	1.1	5.9
CC(C)n1cnc2cc(NCc3nc4ccccc4n3C)ccc21	31.9	66.7*	-115.1	16.2*	-166.4	60.2*
O=C(CC1(O)C(=O)N(CCc2ccccc2)c2ccccc21)c1ccco1 (stereo not drawn)	1.9	.	8.9	7.1	3.6	86.3*
CCN(CC)S(=O)(=O)c1ccc(N/N=C/c2cccnc2)nc1	-3.5	3.8	7.6	3.8	11.2	-8.8
CCc1nnc(NC(=O)CSc2ccc(-c3ccc(-n4cccn4)cc3)nn2)s1	77.3*	-58.4	-98.4	.	-179.3	-40.1
CCN(CC)c1ccc(NC(=O)Nc2ccccc2)cc1	59.2*	-51.8	-137.3	8.9	-246.5	-10.3
O=c1[nH]c(=O)c2cc([N+](=O)[O-])cc([N+](=O)[O-])c2[nH]1	-1.8	67.8*	-59.4	-2.4	20.9	6.6
O=C(Nc1ccc2c(c1)OCCO2)c1ccc(NC(=O)C2CCCO2)cc1 (stereo not drawn)	14.3	-21.6	30.1	2.2	57.7*	18.9
O=C(Nc1ccc2c(c1)OCCO2)c1cccc2nc3ccccc3nc12	60.1*	5.0	?	0.6	-71.3	19.3
CCN(CC)S(=O)(=O)c1ccc(N2CC(C(=O)NCc3ccco3)CC2=O)cc1 (stereo not drawn)	0.4	9.0	.	.	-5.7	12.9
CC(=O)Nc1cc([N+](=O)[O-])ccc1N1CCOCC1	-5.5	-10.1	-5.4	-1.5	14.4	-0.7
Cc1ccc(CNS(=O)(=O)c2ccc(Cl)s2)cc1	-6.2	-21.1	.	.	-18.5	-19.0
CC(=O)c1ccc(NC(=O)Nc2ccc3c(c2)N(C)C(=O)CS3)cc1	21.5	31.5	-17.0	3.3	-49.9	72.4*
Cn1c(CNc2ccccc2)nc2ccccc21	-0.7	-37.6	-113.4	3.2	-170.9	-10.6
